Data published in the supplement of paper PMC6555819.

Assays:
Assay in all cases: PBM binding z-score (relative to random genomic background probes); higher = stronger binding; sequences stand for … in GC…GCGATTGACAGCGTAGAATGAAGG
[1] = test system: RARb homodimer (NR concentration 270 nM)
In short: (§1)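 On custom Agilent 4×180K arrays, double-stranded probes with 34-nt variable regions carried direct-repeat seeds, single-nucleotide variants, half-site ablations or random human genomic background. Ligand-free nuclear receptor dimers were applied for 1 h, and binding was read with antibodies against each partner (one per run). Binding z-scores come from regression-normalized fluorescence, with the random background probes as reference.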

[2] = test system: RARg:RXRa (NR concentration 270 nM, RXRa partner concentration 90 nM)
In short: as §1

[3] = test system: RARg homodimer (NR concentration 270 nM)
In short: as §1

[4] = test system: RXRa DBDmut IVT, anti-RXR (DBD mutation: RXRa K156A/R161A, NR concentration 90 nM)
In short: as §1

[5] = test system: THRa:RXRa (NR concentration 90 nM, RXRa partner concentration 90 nM)
In short: as §1

[6] = test system: THRa homodimer (NR concentration 90 nM)
In short: as §1

[7] = test system: VDR homodimer (NR concentration 270 nM)
In short: as §1

[8] = test system: RXRa homodimer (NR concentration 180 nM)
In short: as §1

[9] = test system: VDR:RXRa (NR concentration 270 nM, RXRa partner concentration 90 nM)
In short: as §1

| Sequence | PBM binding z-score [1] | PBM binding z-score [2] | PBM binding z-score [3] | PBM binding z-score [4] | PBM binding z-score [5] | PBM binding z-score [6] | PBM binding z-score [7] | PBM binding z-score [8] | PBM binding z-score [9] |
| --- | --- | --- | --- | --- | --- | --- | --- | --- | --- |
| ACTAGTTGGTCAGCTGAGGTCACACACAATTCGG | 4.52 | 4.26 | 4.51 | 1.35 | 5.14 | 4.99 | 3.54 |  |  |
| AGTAGCAGGCCAAGGGTCACTCAAGATTAGTCCG | 3.98 | 4.29 | 3.86 | 0.553 | 2.76 | 0.326 | 1.46 |  |  |
| CCTACTGGGCCATACAGAGGTCATTGATCATATG | 3.98 | 4.45 | 3.22 | 0.759 | 3.15 | 1.47 | 4.19 |  |  |
| GCTAGTTTGTCAGTAAAAGGTCACACACCGGTCG | 5.18 | 5.07 | 4.23 | 1.18 | 3.6 | 1.61 | 2.4 |  |  |
| CGTCAAAGTTCAAGGCAACGTAACAGAAAGCAGC | 3.41 | 5.02 | 6.02 | 3.97 | 1.72 | -0.246 | 2.61 |  |  |
| CAAACTAGGTCACAGAGGACAAAGTCCGTGCGTA | 3.93 | 4.96 | 6.01 | 2.36 | 3.89 | 1.94 | 3.57 |  |  |
| ACTAGTTGGTCAGCTGAGGTAACACACAATTCGG | 1.07 | 0.611 | 0.949 | 0.36 | 3.97 | 1.99 | 0.0871 |  |  |
| CAAACTAGGTCACGAAAGGTCAAAGCCGAATGAC | 5.98 | 8.01 | 8.56 | 2.11 | 5.07 | 2.55 | 3.58 |  |  |
| TAGCCTAGGTCATGCGGGCCAGTATAGTGTCGGC | 2.89 | 3.98 | 4.4 | 0.813 | 3.02 | 0.858 | 0.814 |  |  |
| CCTACGGGGCCAAAGGTCATTGATTCCAATGCTC | 4.5 | 6.59 | 5.24 | 1.86 | 3.78 | 0.564 | 2.99 |  |  |
| TCATATAGGTCAAAGGTGAAAGTCGGTGTGGTAA | 4.1 | 7.06 | 5.46 | 2.48 | 3.74 | 0.997 | 1.49 |  |  |
| CCTACTGGGGCACGAAAGGTCATTGATTCAGTGA | 4.81 | 4.75 | 4.85 | 0.748 | 4.03 | 0.632 | 2.34 |  |  |
| CAAACTAGGTCACGAAAGGGCAAAGTCGAATGAC | 4.43 | 5.81 | 6.33 | 1.77 | 4.54 | 1.42 | 1.35 |  |  |
| CAAACTAGGTCACAGAGGTCAAAGTTCGTGCGTA | 5.64 | 7.52 | 7.81 | 3.36 | 4.93 | 3.18 | 7.28 |  |  |
| ATCGAAAGGTCGCAGGTGAGTATACCCACCCGAA | 3.04 | 4.73 | 4.6 | 0.648 | 2.57 | 0.171 | 0.597 |  |  |
| CCTTACGGGTCACGGGGTTATAGCACGACGAGCG | 3.7 | 6.74 | 5.54 | 1.77 | 4 | 0.91 | 2.44 |  |  |

| Sequence | PBM binding z-score [1] | PBM binding z-score [2] | PBM binding z-score [3] | PBM binding z-score [4] | PBM binding z-score [5] | PBM binding z-score [6] | PBM binding z-score [7] | PBM binding z-score [8] | PBM binding z-score [9] |
| --- | --- | --- | --- | --- | --- | --- | --- | --- | --- |
| CAAACTAGGTCACAGAGGTCAAACTCCGTGCGTA | 5.75 | 7.7 | 7.96 | 3.78 | 4.66 | 3.37 | 7.66 |  |  |
| ACTCGGAGGGCAAAGGTCAGAGCTACGCCAGTGA | 4.39 | 7.23 | 5.86 | 1.7 | 3.36 | -0.408 | 1.05 |  |  |
| ACTAGCAGGTCAAGGGTCACTCAAGATTAGTCCG | 4.9 | 6.89 | 6.42 | 2.13 | 4.04 | 1.42 | 2.56 |  |  |
| CCTAGTTGGGCAGGAGGTCACACACCGGATATGA | 3.48 | 3.98 | 3.52 | -0.0255 | 3.14 | 1.57 | 1.37 |  |  |
| CAAACTAGGTCACCGGAAGGTCAAAGTTCGCATG | 5.7 | 8.56 | 7.83 | 2.41 | 4.59 | 3 | 4.52 |  |  |
| ATCGAAAGGTCGACGAGGTGAGTATGCACCGTTT | 3.07 | 4.29 | 4.29 | 1.3 | 3.73 | 0.762 | 1.03 |  |  |
| TTACCAAGGTGAAAGGTCGGTGATGCACGCCTTG | 2.16 | 3.18 | 1.51 | -0.134 | 2.66 | 0.427 | -0.0558 |  |  |
| GCTGCTAGGTCAACTGATGGTCAGCTAAAGCTCG | 3.57 | 5.2 | 5.18 | 1.44 | 2.99 | 0.814 | 0.0317 |  |  |
| CCTACTGGGCCAAAAAGGTAATTGATGCCGATAA | -0.363 | 0.0737 | -0.0665 | -0.561 | 0.109 | -0.602 | -0.646 |  |  |
| CGAACTAAGTCAAAGGACAGTGAAAGGCGACGTA | 1.11 | 0.597 | 1.1 | 0.0633 | 0.219 | -0.0369 | -0.13 |  |  |
| TCTAGTTGGTCGCGGAGGTCACACACGACGGGTA | 3.92 | 3.94 | 3.62 | 0.932 | 3.45 | 2.74 | 2.63 |  |  |
| CGGCCAAGGTCAAAGGTCAGTGAAGAGATGACGG | 5.37 | 9.05 | 8.47 | 3.57 | 4.99 | 2.52 | 3.31 |  |  |
| TAGCCTAGGTCAAGCGGGCCAGTATAGTGTCGGC | 3.29 | 4.34 | 5.14 | 0.428 | 2.9 | 0.702 | -0.353 |  |  |
| TGTCAAAGCTCAAAGGTAACGTAAGTATCCACAC | 0.284 |  | 0.498 | -1 | 1.25 | -0.706 | -0.613 | 0.764 | 0.171 |
| CGTCAAAGTTCAAGCTAACGTAACAGAAAGCAGC | 3.86 | 5.65 | 6.4 | 4.63 | 1.86 | -0.403 | 3.69 |  |  |
